The list is not random: actives were taken first. Their share in the collection is about 9.2%.
SMN2 splice up: increases expression of the SMN2 splice variant | HEK293 SMN2-luciferase splicing reporter, luminescence, 30-36 h | Potency, µM (doses to about 46.1 µM), usual class: activators | actives 2.8% (n = 210,000) | AID 1458; further: nearly all actives have a fitted effect of over 55% in size
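qHTS luciferase splicing reporter: luminescence rises when SMN2 exon 7 is included in transfected HEK293 cells. Compound exposure lasted 30-36 h at 37C, with 4.5 mM final sodium butyrate as control, followed by a ONE-Glo read.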
Rab9 prom act: activators of Rab9 promoter. Huh7 Rab9 promoter-luciferase reporter, luminescence, 24 h. Potency, µM (series often up to 9.22 µM), hits mostly activators. actives 2.8% (n = 320,000). AID 485297; further: nearly all actives have a fitted effect of over 60% in size
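Huh7 reporter line, Rab9 promoter upstream of luciferase. Compound exposure 24 h at 37 °C in reduced-serum medium with 10% FBS. Read-out: luminescence.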
NPC1 promoter act: activators of NPC1 promoter; Huh7 NPC1 promoter luciferase reporter, 24 h; Potency, µM (doses to about 9.22 µM), most hits filed as activators; actives 2.4% (n = 320,000); further: nearly all actives have a fitted effect of over 60% in size
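Huh7 cells stably carrying NPC1 promoter–luciferase, plated in Opti-MEM with 10% FBS for 2 h, were exposed to compound in DMSO for 24 h at 37 °C; luciferase reagent was added for 10 min and luminescence read.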
ELG1 repair inh: blocks ELG1-dependent DNA repair in HEK293T cells; HEK293T ELG1-luciferase reporter, luminescence, 16 h; DNA damage induced by 5-fluorouridine; Potency, µM (series often up to 46.1 µM), hits mostly inhibitors; actives 2.3% (n = 330,000); AID 504467; further: nearly all actives have a fitted effect of over 55% in size
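Cells (2,000 per well) received 5-fluorouridine plus test compound or DMSO and were incubated 16 hr at 37 °C, 5% CO2. Luciferase activity was read by luminescence 30 min after ONE-Glo addition; signal suppression marked inhibition of damage-induced ELG1 function.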
ELG1 genotox: induces genotoxicity in HEK293T cells with luciferase-tagged ELG1; HEK293T ELG1-luciferase reporter, luminescence, 16 h; Potency, µM (titrated, usually from 46 µM), hits mostly activators; actives 1.3% (n = 330,000); AID 504466; further: nearly all actives have a fitted effect of over 60% in size
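DMSO vehicle served as control against compound-treated ELG1-luciferase HEK293T cells; exposure lasted 16 hr at 37 °C and 5% CO2, followed by ONE-Glo luminescence detection after 30 min.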
FLuc counter: counter-screen for miR-21 project: firefly luciferase inhibitors or activators | P08659 | Potency, µM (titrated, usually from 57.5 µM), usual class: inhibitors | purified FLuc, Km substrates, luminescence inhibition | actives 6.9% (n = 360,000); further: nearly all actives have a fitted effect of over 55% in size
Target sequence (P08659 whole entry, looked up): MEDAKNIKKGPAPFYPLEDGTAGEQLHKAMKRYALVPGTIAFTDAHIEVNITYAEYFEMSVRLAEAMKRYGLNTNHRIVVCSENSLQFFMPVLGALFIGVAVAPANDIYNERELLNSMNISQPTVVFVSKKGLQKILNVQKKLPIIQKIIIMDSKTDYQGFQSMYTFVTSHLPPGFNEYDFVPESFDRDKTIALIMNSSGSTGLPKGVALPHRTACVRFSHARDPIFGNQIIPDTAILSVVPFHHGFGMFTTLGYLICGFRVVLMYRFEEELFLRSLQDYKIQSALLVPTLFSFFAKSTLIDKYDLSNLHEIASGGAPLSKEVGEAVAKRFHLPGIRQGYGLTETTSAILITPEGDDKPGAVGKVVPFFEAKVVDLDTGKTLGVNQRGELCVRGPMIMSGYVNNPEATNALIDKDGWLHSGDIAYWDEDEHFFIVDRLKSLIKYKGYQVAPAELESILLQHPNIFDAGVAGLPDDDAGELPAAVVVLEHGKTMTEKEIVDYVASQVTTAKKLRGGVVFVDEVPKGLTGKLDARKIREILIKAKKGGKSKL
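Purified P. pyralis luciferase, 10 nM final, with Km-level 10 uM D-luciferin and 10 uM ATP in 50 mM Tris acetate pH 7.5, 10 mM Mg acetate, 0.01% Tween-20, 0.05% BSA; 6-point qHTS titration about 60 µM downward; luminescence read.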
A number is an active result; n = inactive; u = inconclusive; x = not tested or not shown. The call rests on the fitted dose curve; in most records, active means well fitted curve in the direction sought with a large enough effect; inconclusive means small, poorly fitted or top-dose-only effect, or another doubt; inactive means no such curve, though single readings can be large; an effect the other way counts as inactive or inconclusive.

SMILES	SMN2 splice up	Rab9 prom act	NPC1 promoter act	ELG1 repair inh	ELG1 genotox	FLuc counter
Cc1ccc(OCCNC(=O)c2ccc3ccccc3n2)cc1	x	n	n	u	n	u
Cc1ccc(-c2nc3cc(NC(=O)c4cc(Br)ccc4Cl)ccc3o2)cc1	n	x	x	x	x	n
O=C(Cc1ccccc1)NC(=S)Nc1ccc2oc(-c3ccccc3F)nc2c1	u	u	u	u	n	13µM
CN1C(=O)/C(=C/C=C2\SCCN2C)SC1=S	2.5µM	3.2µM	2.5µM	u	u	1.9µM
Cc1ccc(S(=O)(=O)N2CCCC2C(=O)Nc2nc3c(s2)CCCC3)cc1 (centres undefined)	n	n	n	n	u	n
O=C(CCNC(=O)c1ccccc1Cl)Nc1nc2ccccc2[nH]1	x	x	x	n	n	x
CC1CC(C)CN(CC(O)COCc2ccccc2)C1 (centres undefined)	x	n	n	n	n	n
Cc1ccc(-c2cnc3cc(C)nn3c2)cc1	12.6µM	0.447µM	0.708µM	u	n	2.13µM
CCCn1c(C)cc(C(=O)COC(=O)c2cc(S(=O)(=O)NCC(C)C)c(Cl)cc2Cl)c1C	u	n	n	u	n	9.53µM
CC(=O)c1cccc(NC(=O)c2cc(-c3ccncc3)nc3ccccc23)c1	x	n	n	20.6µM	n	n
CCOc1cc(C(=O)O/N=C(\N)c2ccc([N+](=O)[O-])cc2)cc(OCC)c1OCC	n	n	n	u	n	n
CCCCCOc1ccc(Cl)cc1CN1CCOCC1	n	u	n	u	21µM	15µM
CCOC(=O)C1CCCN(S(=O)(=O)NC[C@H]2O[C@@H](n3cnc4c(N)ncnc43)[C@H](O)[C@@H]2O)C1 (some centres undefined)	x	x	x	n	n	x
CCc1ccc(-n2c(=O)c3sc4ccccc4c3n(CC(=O)NCc3ccccc3)c2=O)cc1	n	x	x	x	x	n
N/C(=N\OC(=O)c1ccccc1F)c1cccc([N+](=O)[O-])c1	x	2.8µM	2.8µM	u	u	3.4µM
CC(C)C(=O)Nc1cccc(NC(=S)NC(=O)c2ccc3c(c2)OCO3)c1	x	n	n	n	n	n
Cc1cc(-n2c(C)cc(C(=O)COc3ccc(F)c(F)c3)c2C)no1	x	u	n	n	n	16.9µM
CCN(CCNC(=O)CN(C)S(=O)(=O)c1cccc2nsnc12)c1ccccc1	n	n	n	23µM	n	n
Cc1cccc(CCNC(=O)C2CCCN(c3ncnc4c3nc3n4CCCCC3)C2)c1 (centres undefined)	x	n	n	u	n	n
CC(NC(=O)COC(=O)C12CC3CC(CC(Br)(C3)C1)C2)c1ccccc1 (centres undefined)	x	x	x	n	n	x
CC(=O)N1CC2(NC(=O)c3ccccc3N2)c2ccccc21 (centres undefined)	x	n	n	n	n	n
CN(Cc1nc(Cc2cccc(F)c2)no1)CC1COCCO1 (centres undefined)	x	n	n	n	n	n
Cn1c(CBr)c(C(=O)c2ccc([N+](=O)[O-])cc2)c(=O)n(C)c1=O	x	n	n	n	n	n
Cc1ccc(C(=O)OCC(=O)c2ccc(CC(=O)N3CCOCC3)s2)c(C)c1	x	n	n	n	n	16.9µM
CCOC(=O)c1cc(-c2ccccc2)sc1NC(=O)c1ccc(OC)cc1	n	n	n	n	n	u
SMILES	SMN2 splice up	Rab9 prom act	NPC1 promoter act	ELG1 repair inh	ELG1 genotox	FLuc counter
CCN1CCc2nc3sc(C(=O)c4ccccc4)c(N)c3cc2C1	n	x	x	x	x	9.53µM
CCCCCc1ccc(-c2nnc(N)s2)cc1	x	u	n	u	u	21µM
CCOC(=O)Cn1c(=O)n(C2CCCCC2)c2nc(-c3ccc(Cl)cc3)nc(C(N)=O)c21	x	x	x	x	x	n
Cc1nc(NC(=O)c2ccc(Br)s2)sc1C(=O)N(C)C	11.2µM	3.55µM	3.16µM	u	9.2µM	7.57µM
COc1ccc(NC(=O)c2csc3c2CCCC3)cc1	13µM	3.2µM	2µM	u	u	3µM
Cc1ccc(Sc2ccc(S(=O)(=O)Nc3ccc(C(=O)O)cc3)cc2)cc1C	x	x	x	n	n	x

Screening data: PubChem, National Center for Advancing Translational Sciences (NCATS)
